Bioassay records from PubChem BioAssay.
Most compounds without a hit are left out; they make up all but 2.6% or so of the library.
AmpC inh no det: inhibitors of E. coli AmpC beta-lactamase without detergent; P00811; AmpC nitrocefin hydrolysis, absorbance 480 nm, no detergent; Potency, µM (titrated, usually from 28.7 µM), inactives show at the highest dose activity change, negative = inhibition; hit rate 1.8% among 71,000; AID 585; note: % of control where 0% means no effect
Target sequence (P00811 whole entry, looked up): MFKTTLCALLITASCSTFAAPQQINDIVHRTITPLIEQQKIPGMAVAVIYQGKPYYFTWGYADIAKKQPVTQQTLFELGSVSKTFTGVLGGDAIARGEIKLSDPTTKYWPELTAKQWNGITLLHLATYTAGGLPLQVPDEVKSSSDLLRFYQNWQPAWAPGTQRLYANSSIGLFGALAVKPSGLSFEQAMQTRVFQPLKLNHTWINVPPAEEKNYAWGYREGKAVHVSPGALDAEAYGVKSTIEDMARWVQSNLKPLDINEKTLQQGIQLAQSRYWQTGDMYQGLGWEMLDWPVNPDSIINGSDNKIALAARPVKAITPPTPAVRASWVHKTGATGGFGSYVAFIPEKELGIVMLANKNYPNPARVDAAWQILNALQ
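AmpC in 20 mM phosphate buffer pH 7.0 was preincubated 15 min at room temperature with compounds. Nitrocefin (800 uM stock) was then added and hydrolysis followed at 480 nm every 20 s for 4 min.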
Prx2 Sm inh: inhibitors of Schistosoma mansoni peroxiredoxin 2; Potency, µM; hit rate 0.07% among 65,000; S. mansoni Prx2 activity coupled to TGR/GSH (TGR is thioredoxin glutathione reductase), NADPH fluorescence loss, qHTS; AID 448
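Prx2 activity was followed as the loss of NADPH fluorescence (ex 365/em 450 nm), read every 30 sec for 8 min after H2O2 start. The enzyme mix (50 nM Prx2, 25 nM TGR, GSH, NADPH; pH 7.4 phosphate buffer) was incubated with compound for 15 min at room temperature first.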
AmpC det inh: AmpC beta-lactamase inhibition, detergent assay; P00811; purified AmpC, nitrocefin hydrolysis with detergent; Potency, µM (top dose mostly 28.7 µM), for the others: top-dose activity change, negative = inhibition; hit rate 0.09% among 71,000; AID 584; active = well fitted curve in the direction sought with a large enough effect; inconclusive = small, poorly fitted or top-dose-only effect; note: % is set by controls: 0 for no effect and ±100 for the full control effect
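E. coli AmpC (5.3 nM) in 20 mM phosphate pH 7.0 with 0.01% Triton X-100, preincubated 15 min RT with compound; nitrocefin (2 uL of 800 uM stock) hydrolysis followed by 480 nm absorbance every 20 s over 4 min.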
Anthrax LT inh: anthrax lethal toxin internalization inhibition. hit rate 0.67% among 70,000. AID 912. Cells, anthrax lethal toxin internalization, FRET ratio (460/530). Potency, µM (titrated, usually from 40 µM), for the others: top-dose activity change, negative = inhibition, usual class: inhibitors; note: % is set by controls: 0 for no effect and ±100 for the full control effect; nearly all actives have a fitted effect of over 50% in size
Numbers without * were called inactive; ? = inconclusive; nt = no result given; [ ] = remark or other dose. Unless noted, calls come from the whole dose curve. Potency is the fitted concentration of half-maximal effect.

SMILES	AmpC inh no det	Prx2 Sm inh	AmpC det inh	Anthrax LT inh
CC1(C(=O)NCc2cccnc2)CCC(=O)N1Cc1cccs1 (configuration not stated)	4µM*[single pt active]	>57	14%	0%
CCOC(=O)N1CCN(S(=O)(=O)c2ccc3c(c2)oc(=O)n3C)CC1	10%	>57	-5%	nt
Cc1nc2ccc(S(=O)(=O)NC(C(=O)NCc3cccs3)C(C)C)cc2s1 (configuration not stated)	4µM*[single pt active]	>57	11%	-13%
O=C1CCn2nc(-c3ccc(Cl)cc3)cc2N1	4µM*[single pt active]	>57	11%	-13%
CCC1CCCCN1S(=O)(=O)c1ccc(C(=O)Nc2nnc(-c3cccs3)o2)cc1 (configuration not stated)	13µM*	>57	-8%	?
O=C(Cn1cc(C(=O)c2cccs2)c2ccccc21)NCc1ccc2c(c1)OCO2	2µM*[single pt active]	>57	14%	?
O=C(CSc1nccc2ccccc12)N1CCN(c2ccccn2)CC1	17%	>57	10%	5µM*
CC1C(=O)CC(c2ccccc2)N(C)C1c1ccccc1 (configuration not stated)	4µM*[single pt active]	>57	14%	?
Oc1ccc(Cl)cc1Cc1ccccc1	-19%	nt	4%	?
Cn1c(C(=O)NCCCN2CCCCCC2)cc2c(=O)n(C)c3ccccc3c21	130%	nt	14%	4µM*
CC(C)(C)NC(=O)C(Cc1ccccc1)NS(=O)(=O)c1ccc2c(c1)CCC(=O)N2 (configuration not stated)	-6%	>57	14%	6%
Cc1cc(C)cc(NC(=O)CSc2nnc(Cn3c(=O)sc4ccccc43)n2C)c1	4µM*[single pt active]	>57	9%	-1%
O=C(CSc1nnc(-c2ccc(Cl)cc2)o1)N1CCN(c2ccccc2)CC1	10µM*[single pt active]	>57	-3%	0%
CN(C)c1cccc(C(=O)Nc2cccc(F)c2)c1	-13%	>57	-5%	nt
CN1[C@@H]2CC[C@H]1CC(O[C@@H](c1ccccc1)c1ccccc1N)C2 (some centres not stated)	11%	>57	-2%	-14%
COc1ccc(OCc2nnc3n2N=C(c2ccc(Br)cc2)CS3)cc1	4µM*[single pt active]	>57	12%	?
O=[N+]([O-])c1cccc(C(F)(F)F)c1	1%	nt	10%	3%
Cc1ccc(-n2cnc3c(sc4nccc(N(C)C)c43)c2=O)cc1	40%	nt	12%	6.3µM*
COc1ccc(NC(=O)NCCN2CCc3ccccc3C2)cc1	6%	>57	-7%	-8%
CCCC[C@@H]1C[C@H]1C(NC(=O)c1ccco1)c1ccc(-c2ccccc2)cc1 (some centres not stated)	13µM*[single pt active]	>57	-3%	-10%
COc1ccc(S(=O)(=O)Cc2ccc(C(=O)NCc3ccco3)o2)cc1	4µM*[single pt active]	>57	8%	-9%
c1ccc(C(NCCNC(c2ccccc2)c2ccccc2)c2ccccc2)cc1	nt	nt	nt	10µM*
CCOC(=O)c1cc2ccc(OC(=O)c3ccco3)cc2oc1=O	13%	>57	-3%	?
CCC(=O)N1CCc2cc(S(=O)(=O)NC(Cc3ccccc3)C(=O)NC3CCCC3)ccc21 (configuration not stated)	18%	>57	-3%	5%
O=C(O)CNC(=O)c1ccc([N+](=O)[O-])cc1	-10%	nt	10%	-4%
SMILES	AmpC inh no det	Prx2 Sm inh	AmpC det inh	Anthrax LT inh
CCn1c2ccccc2c2cc(CN3CCN(C(=O)c4ccco4)CC3)ccc21	148%	nt	-6%	?
COc1ccc(NC(=O)CC2Oc3ccc(C)cc3NC2=O)cc1 (configuration not stated)	4µM*[single pt active]	>57	11%	0%
O=S(=O)(c1ccc(Oc2ccc(S(=O)(=O)N3CCOCC3)cc2)cc1)N1CCOCC1	108%	nt	-1%	-15%
C#CCN1C(C)=C(C(=O)OC)[C@@H](c2cccc([N+](=O)[O-])c2)C(C(=O)OCC)=C1C	22%	>57	0%	3%
O=C1/C(=C/c2ccccc2)[C@@H](NC2CCCCC2)c2ccccc21	9%[5.75 µM]	nt	-2%[5.75 µM]	4µM*
Cn1nc(-c2ccc(Cl)cc2)c2cc(C(=O)NCCCN3CCOCC3)sc21	124%	>57	13%	2.5µM*
N[C@H](CCl)C(=O)O	-3%	>57	-1%	0%
COc1ccc(S(=O)(=O)Cc2ccc(C(=O)NCc3ccccn3)o2)cc1	4µM*[single pt active]	>57	11%	?
O=C(O)[C@H]([C@H]1NCCS1)N1C(=O)c2ccccc2C1=O	-5%[5.75 µM]	>57	-4%[5.75 µM]	-2%[8 µM]
Cc1nccc2c1[nH]c1ccccc12	29%	>57	-1%	?
COc1cccc(C2=NOC(C(=O)N3CCN(C(=O)c4ccco4)CC3)C2)c1 (configuration not stated)	2.5µM*[single pt active]	>57	19%	4%
CC(C)CC(=O)Nc1c2c(nn1-c1ccc(F)cc1)CSC2	4µM*[single pt active]	>57	13%	1%
CCCSc1nc(C)cc(=O)[nH]1	-14%	>57	-3%	-15%
Cc1cc(=O)[nH]c(SCc2cc(=O)n3nc(C)sc3n2)n1	4µM*[single pt active]	>57	14%	1%
Cn1nc(-c2ccc(Cl)cc2)c2cc(C(=O)N3CCN(C(=O)c4ccco4)CC3)sc21	4µM*[single pt active]	nt	13%	-10%
CS(=O)(=O)O[C@H]1CN2CCC1CC2	0%[5.75 µM]	>57	-7%[5.75 µM]	-4%[8 µM]
O=C(O)c1cccc([As]=[As]c2cccc(C(=O)O)c2)c1 (configuration not stated)	4%[5.75 µM]	0.25*	0%[5.75 µM]	?
O=C(CSc1nnc(Cc2cc(=O)[nH]c(=O)[nH]2)n1-c1ccccc1)N1CCCC1	-17%	>57	-1%	8%
COc1ccc(C2CC(c3ccc(Cl)cc3Cl)n3nc(N)nc3N2)cc1 (configuration not stated)	108%	>57	14%	14%
O=C(COc1ccc(Cl)cc1)NCc1nnc(SCC(=O)Nc2ccccc2)o1	30%	>57	-4%	-3%
CC1CCN(C(=O)CN2C(=O)C(=O)c3ccccc32)CC1	4µM*[single pt active]	>57	10%	6%
COC(=O)CS(=O)(=O)c1nnc([C@H](Cc2ccccc2)NC(=O)OC(C)(C)C)o1	?	?	4µM*	nt
Nc1ccccc1[N+](=O)[O-]	-16%	nt	8%	-6%
CC(=O)c1ccc(C2C=CC(O)C(CO)O2)cc1 (configuration not stated)	nt	nt	nt	-18%[8 µM]
COc1ccc(-c2cc(-c3cc(F)ccc3O)[nH]n2)cc1OC	78%	>57	4%	10µM*
CC1CC(C)CN(S(=O)(=O)c2ccc(C(=O)Nc3nnc(-c4cccs4)o3)cc2)C1 (configuration not stated)	-9%	>57	8%	17%
O=C(COc1ccccc1F)c1ccc(O)cc1O	-14%	nt	5%	-26%
